High-throughput results deposited in PubChem BioAssay by National Center for Advancing Translational Sciences (NCATS).
Many of the other results were omitted from the sample, so hits are more common in it than they were.
LmPK inhibitor: qHTS Assay for Inhibitors of Leishmania Mexicana Pyruvate Kinase (LmPK). 0.37% of 290,000 active. Potency, µM (series often up to 57.5 µM), actives largely listed as inhibitors. AID 1721, 2009. Q27686. purified LmPK, Kinase-Glo ATP luminescence, 1 h; active means well fitted curve in the direction sought with a large enough effect; inconclusive means small, poorly fitted or top-dose-only effect, or another doubt; inactive means no such curve, though single readings can be large; an effect the other way counts as inactive or inconclusive
Target sequence (Q27686 whole entry, looked up): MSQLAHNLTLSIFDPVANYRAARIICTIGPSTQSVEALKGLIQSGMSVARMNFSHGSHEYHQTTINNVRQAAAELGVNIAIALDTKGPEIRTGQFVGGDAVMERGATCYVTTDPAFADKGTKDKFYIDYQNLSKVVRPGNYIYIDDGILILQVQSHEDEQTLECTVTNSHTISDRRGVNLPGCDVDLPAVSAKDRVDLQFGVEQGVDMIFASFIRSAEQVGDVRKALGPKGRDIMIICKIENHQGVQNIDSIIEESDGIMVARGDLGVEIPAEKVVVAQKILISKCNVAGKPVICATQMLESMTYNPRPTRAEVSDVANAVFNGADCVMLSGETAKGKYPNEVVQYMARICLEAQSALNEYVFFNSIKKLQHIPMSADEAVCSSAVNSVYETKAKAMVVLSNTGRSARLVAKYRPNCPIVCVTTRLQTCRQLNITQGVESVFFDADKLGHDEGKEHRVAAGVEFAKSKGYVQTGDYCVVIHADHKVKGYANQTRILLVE
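ATP generated from ADP (0.1 mM) and PEP (0.5 mM) by 0.1 nM LmPK over 1 h at room temperature (pH 7.2 imidazole buffer) was detected by coupled luciferase luminescence. Values were normalized to uninhibited and no-enzyme wells.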
SARS PLP yeast: qHTS of Yeast-based Assay for SARS-CoV PLP. 0.19% of 330,000 active. Potency, µM (titrated, usually from 32.9 µM), actives largely listed as activators. S. cerevisiae expressing SARS-CoV PLpro, growth rescue. AID 485353, 2010; further: nearly all actives have a fitted effect of over 55% in size
Cycloheximide cs: Cycloheximide Counterscreen for Small Molecule Inhibitors of Shiga Toxin | cell reporter, cycloheximide protein synthesis inhibition counterscreen | max response, % | 12% of 300,000 active | AID 2314, 2010; in the data active means max response mostly above about 13%, no sharp cut-off; inactive means mostly below about 14%; further: read at 38.3 µM for the half of the compounds with a filed dose
TbPYK inhibitor: qHTS of Trypanosoma Brucei Inhibitors; pyruvate kinase (Trypanosoma brucei), Q57TT1; TbPYK enzyme, Kinase-Glo Plus ATP luminescence, 45 min; Potency, µM (doses to about 76.8 µM), actives largely listed as inhibitors; 0.12% of 410,000 active; active means well fitted curve in the direction sought with a large enough effect; inconclusive means small, poorly fitted or top-dose-only effect, or another doubt; inactive means no such curve, though single readings can be large; an effect the other way counts as inactive or inconclusive; further: nearly all actives have a fitted effect of over 50% in size
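ADP (130 uM final) triggers the TbPYK reaction after compound addition; incubation is 45 min at room temperature. Kinase-Glo Plus is then added and luminescence imaged. Normalized data are fitted to concentration-effect curves.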
Shiga inhibitor: A qHTS for Small Molecule Inhibitors of Shiga Toxin; Vero cells, Shiga toxin protein synthesis inhibition reporter; inhibition, % at 38.7 µM; 9.2% of 290,000 active; AID 2315, 2010; in the data active means inhibition mostly above about 28%, no sharp cut-off; inactive means mostly below about 43%
NS1 inh: qHTS Assay for Inhibitors of Influenza NS1 Protein Function. Potency, µM (highest dose often 46.1 µM). 0.4% of 270,000 active; further: actives are rising curves; nearly all actives have a fitted effect of over 50% in size
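Recovery from NS1-induced slow growth read by OD600 in budding yeast switched to galactose assay medium (pH 6.0, -URA) at 1:100 dilution. Compound 23 nl per well; the matching strain lacking NS1 serves as control.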
Hits are given with their value; . = inactive; ? = inconclusive; / = not tested or not shown; + = active, no number; [ ] = another dose, or the depositor's remark. Unless noted, the call rests on the fitted dose curve.

SMILES	LmPK inhibitor	SARS PLP yeast	Cycloheximide cs	TbPYK inhibitor	Shiga inhibitor	NS1 inh
CCC(=O)c1ccc2ncccc2c1	.	.	21.2	.	44.0	.
CCOC(=O)c1ccc(NC(=S)NCc2ccco2)cc1	.	.	.	.	63.4	.
COc1ccccc1OCCNC(=O)c1cc(F)c(F)cc1Cl	.	.	30	.	25	.
O=C(OCCOc1ccccc1)c1n[nH]c2ccccc12	.	.	47.3	.	55.2	.
COc1ccc(CC(=O)N2CCC(n3nccc3NC(=O)C3CC3)CC2)cc1	.	.	.	.	.	.
CCOC(=O)c1sc2nc(-c3cccnc3)ccc2c1N	.	.	49.9	.	84.2	.
Cc1cnc(Nc2ccc(F)cc2Cl)nc1-c1c[nH]c(C(=O)N[C@H](CO)c2cccc(Cl)c2)c1	/	/	/	.	/	/
CCCc1ccc(C#N)c(SC2CC(=O)N(c3ccc(OC)cc3)C2=O)n1 (centres undefined)	.	.	.	.	.	.
CN(C)C(=O)c1cc(C(=O)c2ccc(C(F)(F)F)cc2F)c[nH]1	.	.	42	.	92	/
O=C(CCCOc1ccc(Cl)cc1)N1CCCCCC1	.	.	39.0	.	77.4	.
COc1ccc(C(=O)Nc2nc(-c3cccs3)cs2)cc1	.	/	45	.	84	.
Cc1onc(-c2ccccc2)c1C(=O)N/N=C/C=C/c1ccccc1	.	.	.	.	.	.
COc1ccc(C(=O)N(C)CCOc2ccc(Cl)cc2)cc1S(=O)(=O)N1CCCC1	/	/	/	.	/	/
COc1cccc(-c2nnc(NC(=O)Cc3cccs3)s2)c1	.	.	22	.	.	.
O=C(NCCc1ccccn1)c1cc2ccccc2o1	.	.	48.6	.	83.7	.
Cc1cnc(C(=O)Nc2ccccc2F)cn1	18µM	.	43	.	84	.
Cc1cc(C(=O)CS(=O)(=O)c2ccccc2)cc(C)c1OC(=O)N(C)C	.	.	25	.	62	/
COc1ccc2c(c1)c1c(c(=O)n(-c3cccc(C)c3)c(=O)n1Cc1cccc(Cl)c1)n2C	/	/	/	.	/	/
Cc1ccc(NC(=O)C(C)SCc2ccccc2)cc1 (centres undefined)	.	.	30.4	.	82.1	.
CCCCCn1cnc2sc(CC)cc2c1=O	.	.	66	.	+	.
N=C(N)SCC(=O)O	/	/	/	/	/	.
CCOC(=O)Nc1c(Cl)n(C)c(=O)n(C)c1=O	.	.	.	.	.	.
CCc1nnc(NC(=O)c2nc(S(=O)(=O)Cc3ccc(C)cc3)ncc2Cl)s1	.	.	57.0	.	78.3	.
Nc1ccc2ncccc2c1	.	.	48	.	136	.
COc1ccc(C(=O)NCc2csc(-c3cccs3)n2)cc1	.	.	.	.	.	.
SMILES	LmPK inhibitor	SARS PLP yeast	Cycloheximide cs	TbPYK inhibitor	Shiga inhibitor	NS1 inh
CCn1cc(C(=O)OCC(=O)Nc2cc(OC)cc(OC)c2)c(=O)c2ccc(C)nc21	/	/	/	.	/	/
COc1cccc(CNC(=O)COC(=O)c2cc([N+](=O)[O-])ccc2N2CCCC2)c1	/	.	/	.	/	/
Cc1ccc(-c2n[nH]c(=S)n2/N=C/c2ccc(C)o2)cc1	.	.	.	2.5µM	.	.
Cc1ccccc1C(=O)N1CCc2cc(-c3csc(NC(=O)CN4CCCC4)n3)ccc21	.	.	.	.	.	.
N#C/C(=N\Nc1cccc([N+](=O)[O-])c1)C(=O)c1ccc(Br)cc1	.	.	.	.	.	/
COc1cccc2cc(C(=O)N(Cc3ccccc3)CC3CCCO3)c(=O)oc12 (centres undefined)	.	.	.	.	.	.
COc1cc(SC)ccc1C(=O)Nc1ccc(Cl)cn1	.	.	33	.	77	.
O=C(Nc1nc2ccc(F)cc2s1)C1=NN(c2ccccc2)C(=O)CC1	.	.	35	.	67	.
COc1ccc(NS(=O)(=O)c2cc(NC(=O)CCNC(C)=O)ccc2N2CCCCC2)cc1	/	.	/	.	/	/
Cc1ccc(S(=O)(=O)N(C)c2ccc(C(=O)Nc3ccccn3)cc2)cc1	/	.	/	.	/	/
O=C(Cn1c(=O)oc2cc(S(=O)(=O)NCc3ccccc3)ccc21)NCc1ccccc1Cl	/	/	/	.[15.4 µM]	/	/
COc1ccc(-c2noc(CCC(=O)N3CCN(c4ccc(F)cc4)CC3)n2)cc1	/	.	/	.	/	/
CC(C)Oc1ccc(C(=O)Nc2cccc3cccnc23)cc1	.	.	26.9	.	59.3	.
Cc1ccc(-c2ccc(/C=C(\C#N)C(N)=S)n2C)cc1	.	.	59	.	61	.
Cc1cscc(C)c1=S	/	/	/	.	/	/
CCNC(=O)[C@@H]1CCCN1C(=O)[C@H](CCCN=C(N)N)NC(=O)[C@H](CC(C)C)NC(=O)[C@@H](Cc1c[nH]c2ccccc12)NC(=O)[C@H](Cc1ccc(O)cc1)NC(=O)[C@H](CO)NC(=O)[C@H](Cc1c[nH]c2ccccc12)NC(=O)[C@H](Cc1cnc[nH]1)NC(=O)[C@@H]1CCC(=O)N1	/	/	/	.	/	/
Cc1ccccc1NC(=O)c1cc(C(=O)c2cc(Cl)ccc2O)cn(-c2ccccc2C)c1=O	.	.	39	.	46	.
CC(C)c1ccc2c(c1)[C@H]1OCC[C@H]1[C@@H](c1cccs1)N2	.	.	69.8	.	58.9	.
COc1cc(/C=N/NC(=O)c2cc(C)oc2C)ccc1OCc1ccccc1	.	.	.	.	.	.
O=C1SCCC1NS(=O)(=O)c1ccc([N+](=O)[O-])cc1 (centres undefined)	.	.	.	.	.	.
Cc1cccc(CC(C)NC(=O)c2oc3c(F)cccc3c2C)n1 (centres undefined)	.	.	15	.	29	.
CCc1ccc(NC(=O)NCCCN2CCCC2=O)cc1	.	.	27.7	.	31.2	.
Cn1c(=N)n(CC(=O)c2cccs2)c2ccccc21	.	.	55.9	.	149.5	.
COc1ccc(/C=C/C(=O)OCCC(C)C)cc1	/	/	33.7	.	104.9	/
Cc1ccccc1S(=O)(=O)NCC1CCCO1 (centres undefined)	.	.	.	.	/	.
SMILES	LmPK inhibitor	SARS PLP yeast	Cycloheximide cs	TbPYK inhibitor	Shiga inhibitor	NS1 inh
O=C(Nc1ccc(F)cc1)C(=O)c1c(O)[nH]c2ccc([N+](=O)[O-])cc12	.	.	19	.	.	.
N/C(Cc1ccc(Cl)cc1Cl)=N\OC(=O)c1cccs1	.	.	.	.	52	.
Cc1ccc(NC(=O)c2cc(C)n(-c3ccccc3)c2C)cc1	?	.	26.4	.	.	.
COC(=O)c1sc2nc(C)cc(C)c2c1N	.	.	.	.	.	.
COc1ccccc1-c1nc(-c2ccc(Br)o2)no1	.	.	97	.	146	.
COc1ccccc1C(CNC(=O)c1oc2ccccc2c1C)N1CCCC1 (centres undefined)	/	.	/	.	/	/
